# Assay outcomes as filed in PubChem BioAssay.
# M18AAP inhibitor: PfM18AAP inhibitors, malaria aminopeptidase, primary screen, biochemical, QFRET, recombinant enzyme; M18 aspartyl aminopeptidase (Plasmodium falciparum 3D7); H-Glu-NHMec fluorogenic cleavage; inhibition, % at 7.35 µM; actives 1.2% (n = 290,000); AID 1822, 2009;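 active means inhibition above the campaign mean inhibition over all tested compounds plus 3 SD, cut at about 28% in these data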;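 further: 0% = plate median of test compound wells and 100% = 2 mM ZnCl2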
# Rin1 Abl inh: inhibitors of Rin1-Abl protein binding, primary screen, biochemical, TR-FRET; inhibition, % at 7.35 µM; actives 0.4% (n = 360,000); in the data active means inhibition above about 5%, passing the limit was not always enough
# Calb FLC: C. albicans growth inhibition with fluconazole, primary screen, CaCi-2 strain, Alamar Blue fluorescence; C. albicans CaCi-2 (fluconazole-resistant clinical isolate) + fluconazole, 48 h; actives 0.57% (n = 300,000); AID 1979, 2009; growth inhibition, % (concentration not given with the values);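 active means growth inhibition above about 58% in most replicates, limit read from the data, passing the limit was not always enough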;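 further: all wells also contain fluconazole at 8 µg/ml as a sub-toxic cotreatment; 0% = median of DMSO wells and 100% = median of geldanamycin control wells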
# Fh CTSL1 inh: Fasciola hepatica cathepsin L1 inhibitors, primary screen, counter-screen for PFM18AAP inhibitor project, biochemical, QFRET, fluorogenic peptide substrate. recombinant F. hepatica cathepsin L1, Z-Leu-Arg-MCA fluorescence. inhibition, % at 5.96 µM. actives 0.49% (n = 300,000). AID 1906, 2009;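 active means inhibition above the mean of all tested compounds plus 3 SD, set per screening campaign, cut at about 17% in these data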;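 further: 0% = plate median of test compound wells and 100% = 1 µM Z-Phe-Ala-diazomethylketone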
# Rin1 Abl conf: Rin1-Abl binding inhibitor retest, confirmation, biochemical, TR-FRET. purified proteins. inhibition, % at 7.35 µM. shares compounds with Rin1 Abl inh. actives 49% (n = 1,300)
# GFP quencher: GFP fluorescence inhibitors and quenchers, artefact control for Rin1-Abl interaction inhibitor project, biochemical; shares compounds with Rin1 Abl inh; inhibitors/quenchers counterscreen; inhibition, % at 6.75 µM; actives 8.5% (n = 1,300);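 further: ABL1-eGFP fusion protein alone without its partner RIN1-SBP; 0% = protein with vehicle and 100% = wells lacking protein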
# GFP quench DR: GFP fluorescence inhibitors and quenchers, dose response, artefact control for Rin1-Abl interaction inhibitor project, biochemical | AID 602182, 2012 | GFP fluorescence interference/quenching counterscreen | IC50, µM | shares compounds with Rin1 Abl inh | 230 tested, under 10 active; call rule not given here;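 further: ABL1-eGFP fusion protein alone without its RIN1 binding partner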
# * marks the source's active call; other numbers are inactive results; x = not tested or not shown. Hits are enriched below; roughly 2.1% of the tested compounds scored in any of these assays. Unless noted, no stated cut-off is given here; in the data, active means inhibition above about 6.5%; inactive means the rest.
SMILES,M18AAP inhibitor,Rin1 Abl inh,Calb FLC,Fh CTSL1 inh,Rin1 Abl conf,GFP quencher,others
C=C1c2cccc(O)c2C(=O)C2C(=O)[C@]3(O)C(=O)C(C(N)=O)C(=O)[C@@H](N(C)C)[C@@H]3[C@@H](O)[C@H]12 (some centres undefined),x,33*,x,x,4,3,
C[n+]1c(-c2ccccc2)cc2c(=Cc3ccccc3)c3ccccc3n21,x,13*,x,x,-6,2,
Cc1ccc(NC2CCCN(C(=O)c3cc4ncccn4n3)C2)cc1C (centres undefined),13,37*,2,-8,1,0,
CSc1ccc(C(=S)N2CCCCCC2)cc1,4,5,-3,3,x,x,
COc1ccccc1C(=O)C1CCCN(C(=O)c2ccco2)C1 (centres undefined),-6,2,-11,-3,x,x,
CCC(=O)/C=C1/Sc2ccc(OC)cc2N1CC,27,-4,4,4,x,x,
Cc1cc(Oc2ccc(=O)n(C)n2)nc(SCCOc2ccccc2)n1,-2,33*,-8,3,-5,0,
C#CCOCCOCCOCCNc1nc(N2CCN(C(=O)CCCCCCCCCCNC(=O)[C@H](CCCCN)n3cc(CCO)nn3)CC2)nc(N2CCN(C(=O)CCCCCCCCCCNC(=O)[C@H](CCCCN)n3cc(CCO)nn3)CC2)n1,x,19*,x,1,20*,1,
CC12CCC(C/C1=N\N=C1\NC(=O)/C(=C\c3cccc(Br)c3)S1)C2(C)C (centres undefined),-2,-1,2,3,x,x,
c1ccc2c(c1)c1cccc3ccc4cccc2c4c31,x,8.2*,x,x,4,0,
CN(C)S(=O)(=O)c1ccc(C(=O)Nc2nnc(-c3ccco3)o2)cc1,4,1,28,-2,x,x,
CCc1nc2nc(C)c(NS(=O)(=O)c3ccc(CC(C)C)cc3)c(=O)n2[nH]1,6,8.2*,-4,2,2,1,
CC(C)OCCCNC(=O)CN1C(=O)c2cccc3cccc1c23,1,-2,-34,6,x,x,
O=c1cc(SCc2ccccc2)nc[nH]1,x,89*,x,x,98*,1,GFP quench DR=>68
O=C1C(Cl)=C(N2CCN(Cc3ccccc3)CC2)C(=O)N1c1ccccc1,8,0,0,10,x,x,
CC(=O)Nc1cc(OC(C)=O)c2nonc2c1OC(C)=O,17,16*,x,110*,0,5,
Cc1ccc(S(=O)(=O)NCC(=O)OC(C)C(=O)NC(=O)NC2CCCCC2)cc1C (centres undefined),x,0,x,x,x,x,
NC(=O)[C@@H]1CCCN1C(=O)c1cc(COc2ccc3c(c2)CCCC3)on1,0,6.1*,-19,x,0,1,
CCOC(=O)c1cnc2c(C)c(C)ccc2c1NCCN1CCOCC1,2,-4,-1,x,x,x,
C[C@@H]1CCCCO[C@@H](CN(C)S(=O)(=O)c2ccccc2)[C@@H](C)CN([C@H](C)CO)C(=O)c2cc(NS(=O)(=O)c3ccc(F)cc3)ccc2O1,x,51*,x,x,60*,0,GFP quench DR=>68
Cc1cc(C)c[n+](C2=C([O-])c3ccccc3C(=O)/C2=N\S(=O)(=O)c2cccs2)c1,-3,-6,44,13,x,x,
O=C(NCc1ccco1)c1cccnc1Cl,-1,-1,0,-2,x,x,
CCOC(=O)N/N=C\c1ccc(OC/C=C/c2ccccc2)cc1,4,2,52,x,x,x,
COc1cc(Cl)ccc1OCc1cc(C(=O)N2CCCCC2c2cccnc2)no1 (centres undefined),5,10*,4,0,1,0,
Cc1ccc(OCC(=O)NNC(=S)NC(=O)C2CCCCC2)c(C)c1,11,-2,-6,-24,x,x,
SMILES,M18AAP inhibitor,Rin1 Abl inh,Calb FLC,Fh CTSL1 inh,Rin1 Abl conf,GFP quencher,others
COc1cc2c(cc1OC)C(C)N(C(=O)c1ccc(Br)o1)CC2 (centres undefined),-3,11*,7,-1,5,2,
CNC(=O)/C(C#N)=c1\s/c(=C/C(=O)OC)c(=O)n1-c1ccccc1,23,-1,7,1,x,x,
CCCC(C)C(=O)Nc1cc(S(=O)(=O)N2CCCCC2)ccc1N1CCOCC1 (centres undefined),x,2,x,x,x,x,
Cc1cccc2sc(NC(=O)c3ccc(NS(=O)(=O)c4cccs4)cc3)nc12,-10,-3,3,5,x,x,
O=C(NCCOc1nc(N2CCOCC2)nc(N2CCOCC2)n1)Nc1ccccc1,4,6.9*,-2,6,2,-2,
CC(=O)NC(c1cccs1)c1cc(F)c2cccnc2c1O (centres undefined),x,17*,x,x,13*,4,
COc1ccc(C(C(=O)NCc2ccccc2)N(C(=O)c2snc(C(N)=O)c2N)c2ccccc2OC)cc1 (centres undefined),-1,12*,32,1,14*,0,
CC(C)CC1(C)NC(=O)N(Cc2cc([N+](=O)[O-])cc3c2OCOC3)C1=O (centres undefined),-6,1,0,7,x,x,
COc1ccc([C@H](NC(=O)OC(C)(C)C)C(=O)OC(C)(C)C)cc1,x,1,x,x,x,x,
O=C(NCc1ccncc1)Nc1ccccc1,1,54*,-2,1,-1,-1,
COC(=O)C1=C(O)/C(=C\c2ccc(CNS(=O)(=O)c3ccccc3)o2)N=C1C,3,6.0*,38,6,-1,3,
COc1cc(CNCCc2ccc(F)cc2)ccc1OCc1ccc(Cl)nc1,2,12*,-3,-3,11*,1,
CC(=O)c1ccccc1C(=O)N1CCCC(CCC(=O)N2CCN(c3ccccn3)CC2)C1 (centres undefined),-4,7.9*,-7,-6,-1,0,
O=C1N(c2cccc(Cl)c2)C(c2ccc(Cl)cc2)N2CCCN12 (centres undefined),5,11*,7,2,18*,-2,GFP quench DR=>68
O=C1c2ccccc2C(=O)C1c1ccc(Cl)cc1,3,-4,-8,-3,x,x,
COc1ccccc1N(C(=O)c1snc(C(N)=O)c1N)C(C(=O)NCc1ccccc1)c1ccc(O)cc1 (centres undefined),-2,22*,7,x,23*,1,GFP quench DR=>68
O=C(NCCN1CCOCC1)Nc1ccccc1,3,1,x,-2,x,x,
COc1ccc(OC)c(CCNC(=O)c2ccc(NC3=NC4CS(=O)(=O)CC4S3)cc2)c1 (centres undefined),-7,12*,-19,-4,13*,0,
CC(=O)N(Cc1ccccc1)Cc1cn(CCC#N)nc1-c1cccc([N+](=O)[O-])c1,1,4,1,-2,x,x,
O=C(NCCc1ccccc1)C1COc2ccccc2O1 (centres undefined),-2,0,1,-4,x,x,
Cc1ccc(NC2CCCN(C(=O)CN3C(=O)c4ccccc4C3=O)C2)cc1C (centres undefined),5,9.8*,8,0,0,0,
O=C1N(c2cccc(Cl)c2)C(c2ccccc2)N2CCCN12 (centres undefined),-2,17*,5,0,24*,-1,GFP quench DR=>68
Cc1ccc(C)c(S(=O)(=O)/N=C2\C=C(NS(=O)(=O)c3ccccc3)C(=O)c3ccccc32)c1,3,-2,67,4,x,x,
